# Tb PYK inh: blocks Trypanosoma brucei pyruvate kinase | Potency, µM (titrated, usually from 76.8 µM), without a hit: at the highest dose activity, negative = inhibition, actives largely listed as inhibitors | TbPYK enzyme, Kinase-Glo Plus ATP luminescence, 45 min | Q57TT1 | AID 624173 | 0.12% of 410,000 active; also: potency is read from the fitted curve at half-maximal effect; % is scaled to controls: 0 for no effect and ±100 for the full control effect; nearly all actives have a fitted effect of over 50% in size
#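 In this concentration-response screen, enzyme-free wells defined baseline while DMSO plates tracked drift. Each reaction combined TbPYK, substrate, compound and 130 uM ADP for 45 min at room temperature. Kinase-Glo Plus luminescence gave the signal.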
# FBPA Giardia inh: inhibitors of Giardia lamblia fructose-1,6-bisphosphate aldolase | AID 2451 | A8B2U2 | 0.71% of 290,000 active | Potency, µM (doses to about 59.6 µM), for the others: at the highest dose activity, negative = inhibition, hits mostly inhibitors | purified Giardia FBPA; also: potency is read from the fitted curve at half-maximal effect; % is scaled to controls: 0 for no effect and ±100 for the full control effect; nearly all actives have a fitted effect of over 55% in size
# Target sequence (A8B2U2 whole entry, looked up): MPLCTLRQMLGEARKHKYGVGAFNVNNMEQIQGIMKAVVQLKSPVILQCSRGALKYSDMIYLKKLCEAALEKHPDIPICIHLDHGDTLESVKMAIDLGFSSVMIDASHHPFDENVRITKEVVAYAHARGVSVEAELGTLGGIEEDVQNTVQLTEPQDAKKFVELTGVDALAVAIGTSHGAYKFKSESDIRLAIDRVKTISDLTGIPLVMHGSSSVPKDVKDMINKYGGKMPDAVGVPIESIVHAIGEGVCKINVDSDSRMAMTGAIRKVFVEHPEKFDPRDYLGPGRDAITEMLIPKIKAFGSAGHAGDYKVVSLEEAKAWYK
#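 40 nM FBPA preincubated 10 min at RT with compound (up to 57.5 uM final), then substrate plus GAPDH/TPI/NAD/arsenate coupling and diaphorase/resazurin added. Fluorescence read after 20 min at RT, 525/598 nm.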
# RE007 growth inh: less growth of the S. pombe RE007 Vpr strain | S. pombe RE007 Vpr strain, BacTiter-Glo ATP luminescence, 24 h | Potency, µM (highest dose often 92.2 µM), for inactives: at the top dose activity change, negative = less growth, hits mostly inhibitors | 0.21% of 360,000 active | AID 651644; active = well fitted falling curve with a large enough effect; inconclusive = small, poorly fitted or top-dose-only effect; inactive = no such curve, though single readings can be large or run the other way; also: potency is read from the fitted curve at half-maximal effect; % is scaled to controls: 0 for no effect and ±100 for the full control effect; nearly all actives have a fitted effect of over 50% in size
#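 Fission yeast RE007 carrying one integrated HIV-1 vpr copy, seeded at OD 0.01 in PMG+AL medium with 23 nL pinned compound. Grown 24 h at 30 degrees; viability read by BacTiter-Glo luminescence after 5 min.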
# Shiga inhibitor: Shiga toxin inhibition. 9.2% of 290,000 active. inhibition, % at 38.7 µM. Vero cells, Shiga toxin protein synthesis inhibition reporter. AID 2315; in the data active = inhibition mostly above about 28%, no sharp cut-off; inactive = mostly below about 43%; also: 0% is about no effect
# LmPK inh: inhibitors of Leishmania mexicana pyruvate kinase; purified LmPK, Kinase-Glo ATP luminescence, 1 h; Potency, µM (doses to about 57.5 µM), for inactives: top-dose activity change, negative = inhibition, usual class: inhibitors; 0.37% of 290,000 active; also: potency is read from the fitted curve at half-maximal effect; % is scaled to controls: 0 for no effect and ±100 for the full control effect
#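 Screened at intermediate enzyme activity to detect both inhibitors and activators: LmPK at 0.1 nM, with a 0.5 nM enzyme column as activation reference. PEP 0.5 mM, ADP 0.1 mM; ATP detected by luminescence after 1 h.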
# CHX counter: counter-screen for Shiga toxin inhibitors: cycloheximide protein synthesis inhibition; cell reporter, cycloheximide protein synthesis inhibition counterscreen; max response, %; 12% of 300,000 active; in the data active = max response mostly above about 13%, no sharp cut-off; inactive = mostly below about 14%; also: read at 38.3 µM for the half of the compounds with a filed dose; 0% is about no effect
# Starred values were filed as active, the others as inactive; ? = inconclusive; nt = no result given. Only a selection was taken, and hits are over-represented in it overall. Unless noted, calls follow the shape of the dose curve; as a rule, active = well fitted curve in the direction sought with a large enough effect; inconclusive = small, poorly fitted or top-dose-only effect, or another doubt; inactive = no such curve, though single readings can be large; an effect the other way counts as inactive or inconclusive.
SMILES,Tb PYK inh,FBPA Giardia inh,RE007 growth inh,Shiga inhibitor,LmPK inh,CHX counter
CC(C)(CNc1ccc(S(=O)(=O)C(F)(F)F)cc1[N+](=O)[O-])N1CCOCC1,-1%,nt,9%,31*,-10%,35*
Cc1cc2oc(=O)cc(CN(C)Cc3ccccc3)c2cc1C,3%,nt,-19%,nt,nt,nt
COc1cc(OC)c(NC(=O)c2c(N3CCCC3=O)c3cc(C)ccc3n2C)cc1Cl,7%,nt,nt,nt,nt,nt
COc1ccc(S(=O)(=O)NNC(=O)c2cc3cc4ccccc4nc3s2)cc1,0%,-8%,21%,3,4%,8
CCc1nnc(NC(=O)CSc2ncc(-c3ccccc3)n2CC)s1,1%,4%,0%,-9,0%,-3
COc1ccccc1CNC(=O)CCc1ccccc1,9%,21%,-7%,5,-5%,8
Cc1ccc(NC(=O)C2C(=O)N(CCO)C3(C)CC2c2ccccc2O3)cc1 (configuration not stated),1%,-26%,11%,32,0%,22*
COC(=O)[C@@H]1C[C@H]1[C@@H](NC(=O)c1cc(C)nn1C)c1ccccc1,nt,10%,nt,nt,nt,nt
O=C(NCC(O)c1ccccc1)c1ccccc1 (configuration not stated),1%,-2%,12%,60*,-16%,32*
CC1=NN(c2ccccc2C(=O)O)C(=O)C1N=Nc1ccccc1 (configuration not stated),-1%,-5%,2%,14,1%,2
O=C(Cc1ccc(F)cc1)N/N=C/c1ccccn1,1%,11%,-1%,-7,-3%,2
COc1ccc(-n2ncc3c2CC(C)(C)CC3NC(=O)C2CCN(C(C)=O)CC2)cc1 (configuration not stated),2%,nt,3%,23*,-8%,19*
CC(=O)c1cccc(N=Cc2c(O)ccc3ccccc23)c1,1%,?,-14%,-3,1%,2
O=[N+]([O-])c1ccc2nc(-c3ccncc3)[nH]c2c1,3%,-22%,3%,30,-12%,32*
NC(=O)[C@@H]1CCCN1C(=O)C(Cc1cnc[nH]1)NC(=O)C1CCC(=O)N1 (some centres not stated),nt,-2%,nt,22,nt,-1
Cc1cccc(-n2c(-c3ccco3)n[nH]c2=S)c1,?,-4%,0%,2,18µM*,-3
Cc1ccc(C(=O)Nc2ccc(Cl)cn2)cc1,2%,-14%,5%,55*,-26%,34*
CCc1ccc2[nH]c3nc(SCCN4CCOCC4)nnc3c2c1,-7%,10%,16%,17*,-6%,21*
COc1ccc(N2CCN(c3nc4ccc(C)cn4c(=O)c3C=O)CC2)cc1,-7%,-8%,34%,33,-2%,3
O=C(COC(=O)c1ccco1)NC1CCCCC1,2%,7%,8%,17,4%,22*
Cc1cc(C)cc(-n2c(SCC(=O)NCc3ccc4c(c3)OCO4)nc3ccccc3c2=O)c1,-2%,8%,7%,-9,0%,-3
Cc1cc2c(cc1C)NC(=O)CC(c1ccccc1)=N2,1%,nt,-5%,nt,nt,nt
COc1ccc(/C=N/OCc2ccc(Br)cc2)c(OC)c1,-1%,5%,-19%,31*,2%,30*
COc1ccc(-c2nc(CCl)cs2)cc1,-7%,-4%,-29%,54*,?,45*
Cn1c(=O)n(C)c2cc(NC(=O)CCl)ccc21,-5%,4%,4%,12,1%,23*
SMILES,Tb PYK inh,FBPA Giardia inh,RE007 growth inh,Shiga inhibitor,LmPK inh,CHX counter
Cc1ccc(-c2nc3cc(N)ccc3o2)c(C)c1,5%,-6%,-11%,66*,-6%,33*
CC(C)(C)c1ccc(S(=O)(=O)NCC(=O)Nc2ccc(-c3nc4ccccc4s3)cc2)cc1,1%,10%,11%,123*,4%,38*
NNC(=O)c1nc2ccccc2s1,1%,nt,17%,nt,nt,nt
CN(C)c1ccc(/C=N/c2cc(-c3ccccc3)nn2-c2ccccc2)cc1,4%,-5%,16%,57*,-5%,39*
COc1cc(SC)ccc1C(=O)NCC1CCCO1 (configuration not stated),1%,-2%,-6%,74,-1%,24*
COc1ccc2c(c1)CCC/C2=N/OC(=O)c1ccccc1OC,-7%,-8%,-6%,41,15%,29*
Cc1cc(C)c(NC(=O)CSc2ncc3c(n2)-c2cc(Cl)ccc2N(C)S3(=O)=O)c(C)c1,-8%,nt,nt,nt,nt,nt
CCOC(=O)/C(C#N)=C(C)/C=C1\Sc2ccccc2N1CC,2%,0%,2%,-6,2%,13
CC1C/C(=N\NC(=O)c2cccnc2)CC(C)(C)C1 (configuration not stated),-3%,-10%,5%,65,3%,18*
O=[N+]([O-])c1ccc(/C=C/c2nc3ccc([N+](=O)[O-])cc3[nH]2)cc1,2%,22%,2%,91*,1%,33*
COc1ccc(-n2nc3cc(C)c(NC(=O)c4ccc(C)cc4C)cc3n2)cc1Cl,3%,nt,nt,nt,nt,nt
COc1cccc(CNC(=O)CCc2nnc3n(CC(C)C)c(=O)c4ccccc4n23)c1,-4%,nt,nt,nt,nt,nt
O=C(c1ccc(CSc2nc3ccncc3n2Cc2ccccc2F)cc1)N1CCCCC1,6%,nt,nt,nt,nt,nt
Cc1ccc(Nc2ccc(N3CCN(C(=O)c4ccc([N+](=O)[O-])cc4Cl)CC3)nn2)cc1,3%,nt,nt,nt,nt,nt
O=C(Nc1ccc(Cl)cc1)N1CC2CC(C1)c1cccc(=O)n1C2 (configuration not stated),1%,nt,-2%,33,-1%,28*
CCC(=O)N=c1sc2c(OC)ccc(OC)c2n1C,2%,nt,-3%,nt,nt,nt
Clc1ccc(OCCSCc2nc3ccccc3[nH]2)cc1,6%,-7%,-30%,5,4%,7
COc1cc(C)ccc1OCc1cc(C(=O)N2CCCCCC2)no1,-6%,9%,-13%,64*,-11%,30*
CC(C)=CC1C(CO)C1(C)C (configuration not stated),nt,0%,nt,nt,nt,nt
CN(C)S(=O)(=O)c1cccc(NC(=S)N/N=C/c2ccc(O)c(O)c2O)c1,10µM*,16µM*,-12%,23,-15%,13
O=C(c1ccccc1)c1ccc2nc[nH]c2c1,0%,-2%,2%,27,2%,10
N#C/C(=C/c1ccc(N2CCCCCC2)o1)c1ccc(Cl)cc1,?,?,25µM*,22,-1%,26
CCCC(=O)Nc1ccc2oc(-c3ccncc3)nc2c1,0%,-11%,-2%,68*,0%,20*
O=C1C(Cl)=C(Nc2ccccc2O)C(=O)N1CCc1ccccc1,-7%,-16%,nt,12,-2%,30*

# Screening results from PubChem.
